# Abeta rescue – A-beta toxicity reversal in yeast; yeast expressing A-beta42, growth rescue, OD600, 48 h; response scale: 0% DMSO, 100% iron-clioquinol control; Potency, µM (titrated, usually from 46.1 µM), most hits filed as activators; 0.063% of 410,000 active; AID 1347071; note: nearly all actives have a fitted effect of over 55% in size
#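 Yeast A-beta toxicity model in growth medium with pinned compounds, 48 h at 30 C; growth read as absorbance at 600 nm. Normalized to FeCl3/clioquinol equimolar mix (positive) and DMSO (negative).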
# aSyn yeast inh – rescues yeast growth from alpha-synuclein toxicity; Yeast expressing alpha-synuclein, growth rescue, BacTiter-Glo, 24 h; Potency, µM (top dose mostly 46.1 µM), for the others: at the top dose growth rescue (activation), most hits filed as activators; 0.14% of 370,000 active; AID 652106; note: % of control where 0% means no effect; nearly all actives have a fitted effect of over 65% in size
#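 Readout is rescue of growth in alpha-synuclein-expressing yeast, so inhibitors of toxicity appear as activators. Growth after 24 hr at 30 deg C in galactose medium is quantified by luminescence.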
# FUS suppressor – rescues growth of FUS-expressing yeast | S. cerevisiae FUS-expressing, growth rescue, OD600, 24 h | Potency, µM (highest dose often 76.6 µM), most hits filed as activators | 0.24% of 390,000 active | AID 1347120;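 note: plate controls were DMSO vehicle for no effect and reference control for full effect; nearly all actives have a fitted effect of over 55% in size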
#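 Yeast expressing FUS under galactose induction, OD 0.005 in 2% galactose medium; compounds in a dilution series, 24 h at 30C. Growth rescue by absorbance at 600 nm; CP55940 positive control, DMSO negative.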
# TDP-43 yeast inh – rescues yeast growth from TDP-43 toxicity. TDP-43 expressing yeast growth rescue, BacTiter-Glo, 24 h. Potency, µM (top dose mostly 46.1 µM), inactives show at the top dose growth rescue (activation), hits mostly activators. 1.8% of 410,000 active; note: % of control where 0% means no effect; nearly all actives have a fitted effect of over 50% in size
#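 Luminescence from BacTiter-Glo reports growth of TDP-43-expressing yeast after 24 hr at 30 deg C with compound. Cells were raffinose-pregrown to mid-log, then seeded in galactose medium at OD600=0.02.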
# TSG101-PTAP inh – blocks PTAP/TSG101 interaction to inhibit HIV-1 budding | Q99816 | Fluorescence polarization, FITC-PTAP peptide / Tsg101 binding | Potency, µM (doses to about 115 µM), for the others: top-dose activity change, negative = inhibition, actives largely listed as inhibitors | 340,000 tested, under 10 active | AID 493005; active = well fitted inhibition curve with a large enough effect in the main read-out, with a control signal flat, not every such curve was filed as active; inconclusive = small, poorly fitted or top-dose-only effect, or effect the other way, or a change in a side signal; inactive = no such curve, though single readings can be large or run the other way; note: % of control where 0% means no effect
# Target sequence (Q99816 whole entry, looked up): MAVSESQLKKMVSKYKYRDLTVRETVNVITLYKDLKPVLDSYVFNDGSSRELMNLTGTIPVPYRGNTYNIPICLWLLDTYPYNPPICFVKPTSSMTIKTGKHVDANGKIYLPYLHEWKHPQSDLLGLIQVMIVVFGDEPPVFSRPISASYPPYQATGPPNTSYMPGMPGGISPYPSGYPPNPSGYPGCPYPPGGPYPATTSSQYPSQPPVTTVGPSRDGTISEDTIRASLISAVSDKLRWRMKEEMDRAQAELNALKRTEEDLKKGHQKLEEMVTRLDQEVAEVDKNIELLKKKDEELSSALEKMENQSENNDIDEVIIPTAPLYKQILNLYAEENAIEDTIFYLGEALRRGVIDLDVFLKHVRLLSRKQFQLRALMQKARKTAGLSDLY
#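 Compounds were pin-transferred onto Tsg101 binding domain (10 uM final) in HEPES pH 7.5 buffer, then FITC-PTAP peptide was added at 50 nM final. After 20 min at RT, polarization reported peptide displacement across a qHTS concentration series.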
# Active calls of the source: *; i = inactive; ? = inconclusive; . = no result given; ! = a repeat was not active; [ ] = remark or other dose. Only some compounds are listed: those with a hit (about 2.1% of all), similar ones and a draw of the others. Unless noted, calls come from the whole dose curve; as a rule, active = well fitted curve in the direction sought with a large enough effect; inconclusive = small, poorly fitted or top-dose-only effect, or another doubt; inactive = no such curve, though single readings can be large; an effect the other way counts as inactive or inconclusive. Potency is the fitted concentration of half-maximal effect.
SMILES,Abeta rescue,aSyn yeast inh,FUS suppressor,TDP-43 yeast inh,TSG101-PTAP inh
COCCCNC(=O)CSc1nc2cc3c(cc2c(=O)n1CCCCCC(=O)NCc1ccc(OC)cc1)OCO3,i,.,i,17%,.
Cc1noc(C)c1C(=O)N1CCCC(C)(C(=O)NS(=O)(=O)C2CC2)C1 (centres undefined),i,-1%,i,0%,.
Nc1ccc(/C=C/c2nc3ccccc3s2)cc1,.,13µM*,.,.,.
C#CCNC(=O)C[C@@H]1C[C@@]2(C(=O)OCC)CCCC=C2N(CCCCCCCC)C1=O,i,?,10µM*,13µM*,.
S=C(NCCc1ccccc1)NC1CCC(NC(=S)NCCc2ccccc2)CC1 (centres undefined),i,-4%,i,-11%,-9%
CCOC(=O)C1=C(c2ccccc2)Nc2ncnn2C1c1ccc(C(=O)O)cc1 (centres undefined),i,0%,i,2%,-8%
CN(C(=O)c1ccc(Cl)cc1)c1ccc(OCC(=O)Nc2cc(C(=O)O)ccc2Cl)cc1,i,4%[1.84 µM],i,10%,-5%
CC(=O)c1ccc(N2CCN(C(=O)c3cc(S(=O)(=O)N4CCCCCC4)cn3C)CC2)cc1,i,.,?,21%,.
Nc1nc(Cl)cc(N2CCC(c3cc(-c4ccc(Cl)cc4Cl)n[nH]3)CC2)n1,i,17%,13µM*,-51%,1%
O=C(c1ccc2c(=O)n(-c3ccccc3)c(=O)[nH]c2c1)N1CCN(Cc2cccs2)CC1,.,-14%,.,.,.
CN(C)S(=O)(=O)Oc1ccsc1C(=O)Nc1ccc(Cl)cc1,i,0%,i,14µM*,2%
COc1cccc(Cn2nc(SC)c(S(=O)(=O)c3ccccc3)c2N(C(C)=O)C(C)=O)c1,i,.,i,20µM*,.
COc1ccc(Nc2cccccc2=O)cc1,i,8%,i,11µM*,-2%
COc1ccc(CNC(=O)Cn2ccc3cc(S(=O)(=O)N4CCCCC4)ccc32)c(OC)c1,i,.,i,18%,.
COc1cccc(C2=NO[C@@H]3C(=O)N(c4ccc5c(c4)OCCO5)C(=O)[C@H]23)c1OC,i,-1%,i,-3%,-6%
CC(=O)c1cccc(NC(=O)C2(C)Cc3c(-c4cccc(C(F)(F)F)c4)ccnc3O2)c1 (centres undefined),i,?,?,35µM*,.
O=C(NCC1CCCO1)C(c1cccs1)N(Cc1ccccc1)C(=O)c1ccc(-c2ccccc2)[nH]1 (centres undefined),i,4%,.,16µM*,2%
C=CCc1cccc(/C=N/NC(=O)CNc2ccccc2OC)c1O,i,9%,i,11µM*,-5%
CSc1ccc(/C=C/C(=O)OCC(=O)NC2CCCC2)cc1,i,-1%,i,20µM*,.
CCS(=O)(=O)CCSc1nc2ccccc2s1,i,7%,i,-9%,-2%
Cc1cc(C)c(NS(=O)(=O)c2cccc3cccnc23)c(C)c1,i,-3%,i,2%,-1%
Cc1ccc(N2CCN(C(=O)NCc3noc4ccccc34)CC2C)cc1 (centres undefined),i,.,i,?,.
COc1ccc([C@H]2CC(=O)C=C(c3ccc4ncccc4c3)C2)cc1,i,15%,i,?,.
O=C(CSc1nnc(-c2ccccc2)n1-c1ccc(Cl)cc1)Nc1ccccc1-c1ccccc1,.,.,8.9µM*,.,.
Cc1ccc(C)c(N2CCN(C(=O)c3ccc4[nH]c(C)c(C)c4c3)CC2)c1,i,.,i,-14%,.
O=c1[nH][nH]c2c1[C@H](CCc1cccc(Cl)c1)O[C@H](C1CCCC1)C2,i,-33%,i,0%,.
COC(=O)C1CCN(C(=O)COc2cc3sc(C)nc3c3sccc23)CC1,i,1%,i,20µM*,-8%
O=C(COc1ccc(Cl)cc1)NNC(=O)c1ccccn1,?,?,i,14µM*,-4%
Nc1nc(SCc2ccc(F)cc2)ns1,?,-13%,i,13µM*,1%

# Bioassay records: PubChem BioAssay, National Center for Advancing Translational Sciences (NCATS)
